D1 antag = antagonists of human D1 dopamine receptor | activity change, negative = inhibition, % at 10 µM | P21728 | 360,000 tested, 3.2% active | HEK293 TREx D1 cells, calcium flux, dopamine EC80; stronger effect = lower value; in the data active = activity change below about -30%; note: % is set by controls: 0 for no effect and ±100 for the full control effect
Target sequence (P21728 whole entry, looked up): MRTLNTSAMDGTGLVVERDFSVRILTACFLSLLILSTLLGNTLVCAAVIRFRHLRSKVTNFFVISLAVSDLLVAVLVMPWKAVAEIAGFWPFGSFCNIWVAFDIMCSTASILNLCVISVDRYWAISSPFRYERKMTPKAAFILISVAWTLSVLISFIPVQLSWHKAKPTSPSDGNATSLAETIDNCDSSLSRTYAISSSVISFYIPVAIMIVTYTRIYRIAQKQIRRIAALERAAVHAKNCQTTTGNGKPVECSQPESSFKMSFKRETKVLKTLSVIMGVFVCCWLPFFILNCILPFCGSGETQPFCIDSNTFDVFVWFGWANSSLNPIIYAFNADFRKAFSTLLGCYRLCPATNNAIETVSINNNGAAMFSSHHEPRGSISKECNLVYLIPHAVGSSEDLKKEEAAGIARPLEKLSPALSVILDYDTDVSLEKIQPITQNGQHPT
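Kinetic fluorescence of a calcium dye serves as the read-out. D1-expressing Hek293 Trex cells, induced overnight at 30 C, are exposed to compound for 180 s before an EC80 dopamine addition, then read 180 s further.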
D1 potentiator = potentiators of human D1 dopamine receptor; P21728; HEK293 TREx D1 cells, calcium flux, dopamine EC20 potentiation; potentiation, % at 10 µM; 360,000 tested, 0.036% active; AID 504651; in the data active = potentiation above about 30%; note: 0% is about no effect
D1 agonist = agonists of human D1 dopamine receptor | P21728 | HEK293 T-REx D1 cells, calcium flux, agonist mode | activation, % at 2 µM | 360,000 tested, 1% active; in the data active = activation above about 30%; note: 0% is about no effect
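Inducible HEK293 T-REx D1 cells, force-coupled to calcium signalling, were plated at 4000 cells/well with tetracycline and held overnight at 30 C. After no-wash calcium dye loading, compound-evoked calcium rise over 180 s flagged agonists.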
D3 ag = D3 dopamine receptor (human) agonism | P35462 | D3R DiscoveRx beta-arrestin cells, luminescence, 90 min | max activation, % | 410,000 tested, 0.58% active | AID 652048; in the data active = max activation above about 30%; note: 0% is about no effect
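Agonist-mode cell screen: cells plated at 1500/well and incubated overnight at 37 °C, then exposed to library compounds for 90 min at 37 °C. Detection reagent was added for 30–60 min at room temperature, and luminescence was read.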
DRD3 antagonist = blocks the human D3 dopamine receptor | 360,000 tested, 2.5% active | D3R cells, DiscoveRx beta-arrestin luminescence, antagonist mode; stronger effect = lower value | max response, negative = inhibition, %; in the data active = max response below about -50%; note: % is set by controls: 0 for no effect and ±100 for the full control effect
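Cells plated overnight at 1500 cells/well, then exposed to library compounds with dopamine controls for 90 minutes at 37 degrees C. DiscoveRx reagent added for 30–60 minutes at room temperature; luminescence read, quantitative HTS format.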
Active calls of the source: *; . = no result given. Only some compounds are listed: those with a hit (about 6% of all), similar ones and a draw of the others.

SMILES | D1 antag | D1 potentiator | D1 agonist | D3 ag | DRD3 antagonist
CCN1CCN(C(=S)c2ccc(O)cc2)CC1 | 2 | -1 | 1 | -2 | -1
COc1c(Cl)cc(C(=O)Nc2ccccc2-c2ccccc2)cc1Cl | -31* | 3 | 3 | -2 | 15
Cc1nnc(Cc2ccccc2)c2n[nH]c(C)c12 | . | . | . | -4 | 2
N/C(=N\OC(=O)c1cccc(Cl)c1)c1ccccn1 | -38* | -9 | 0 | 5 | 0
Cc1csc(SCC(=O)Nc2sc3c(c2C#N)CCC3)n1 | -31* | -4 | 1 | -10 | 0
CSc1nn(Cc2ccccc2C)c(NC(C)=O)c1S(=O)(=O)c1ccc(C)cc1 | -33* | -6 | 5 | 6 | .
CC1=C(OC(=O)c2ccccc2)C(C)(C)C(c2ccccc2)OC1=O (centres undefined) | -38* | -6 | 1 | -8 | -1
CCCCNc1c(-c2cccc(-c3ccc(OC)cc3)c2)nc2cc(C)ccn12 | . | . | . | 2 | 18
O=C(CSc1nc2c(sc3ccccc32)c(=O)n1CCCN1CCCC1)NCC1CCCO1 (centres undefined) | -5 | 6 | 3 | 0 | -57*
CCCc1nc2c(C)cc(Br)cn2c1Cc1cccc(F)c1 | . | . | . | -5 | 9
COc1ccccc1Nc1cc(C(=O)NC2CCC(C)CC2)c2ccccc2n1 (centres undefined) | 1 | -2 | 3 | 7 | .
CN(C)CCCN(C(=O)C1=COCCO1)c1nc2ccc(Br)cc2s1 | -41* | -3 | 68* | -12 | -15
CCN(CC)S(=O)(=O)c1cccc(NC(=O)COC(=O)c2n[nH]c(=O)c3ccccc23)c1 | -32* | -5 | 4 | 12 | 12
Nc1c(Br)cc(Br)c2c1C(=O)c1c(cccc1S(=O)(=O)O)C2=O | . | . | . | -17 | -55*
COc1ccc(CN2C3CCCC2CC(NC(=O)Nc2cccc(C)c2)C3)cc1 (centres undefined) | 5 | -4 | 19 | 0 | -78*
CCCCn1nnnc1C(c1ccccc1)N1CCN(c2ccc(C)cc2)CC1 (centres undefined) | . | . | . | 8 | 32
CC(=O)OCn1ncc(N2CCOCC2)c(Br)c1=O | 7 | -3 | 2 | 1 | 5
Cc1cccc(NC(=O)CSc2nnc(-c3cc(C)n(-c4ccccc4)c3C)o2)c1C | -22 | -8 | 0 | -22 | -20
CCCc1nn(-c2cc(Cl)ccc2OC)c2c1C(=O)CCC2 | -46* | 2 | 4 | -7 | -11
O=C(CN1CCN(c2ccccn2)CC1)Nc1cc(C(F)(F)F)ccc1Cl | 7 | -8 | 2 | 6 | 0
Cc1ccc(-n2nc(C)c(C(=O)NCCCN3CCN(c4ccccc4F)CC3)c2-n2cccc2)cc1 | -47* | -4 | 22 | -4 | .
Cc1ccc(C)c(NC(=O)c2nc(S(=O)(=O)Cc3ccc(F)cc3)ncc2Cl)c1 | -37* | -2 | 0 | -29 | .
Cc1ccc(N=CC2=C(O)CC(c3ccco3)CC2=O)cc1 (centres undefined) | -38* | 3 | 3 | -2 | 14
CC1(C)OC(=O)C(=CNc2ncccn2)C(=O)O1 | 1 | -4 | 0 | -16 | -68*
O=C(Nc1ccncc1)c1cc(-c2cccc(Br)c2)nc2ccccc12 | 4 | -1 | 1 | 31* | 48
SMILES | D1 antag | D1 potentiator | D1 agonist | D3 ag | DRD3 antagonist
Cc1cc(C)cc(NC(=O)COc2cccc3c(=O)n(C)ccc23)c1 | . | 0 | 1 | 8 | .
COc1cc(O)c(C(CCN2CCCCC2)c2ccc(N(C)C)cc2)c(OC)c1 (centres undefined) | -34* | 0 | 10 | -17 | -10
Cc1c(C(=O)NCCSCc2ccccc2Cl)cccc1[N+](=O)[O-] | -14 | -3 | 5 | 19 | 13
CSc1ncnc2c1ncn2CCCNCCCN1CCCC1=O | . | . | . | 0 | 25
COc1ccccc1C(=O)N1CCN=C1c1ccccc1 | -3 | -5 | 4 | 34* | -9
Cc1cccc(-c2cc(NC(=O)COc3ccccc3F)n(-c3ccccc3)n2)c1 | 9 | 4 | 2 | -3 | .
Cc1ccc(S(=O)(=O)Cc2ccc(C(=O)N3CCN(c4cc(C)ccc4C)CC3)o2)cc1 | -1 | -8 | 1 | 12 | -29
O=C(CCCOc1ccccc1)NN1C(=O)NC2(CCCCC2)C1=O | -43* | -6 | 0 | 2 | -6
Cc1ccc(Cn2ncc3c(NCCN(C)C)ncnc32)cc1 | 8 | 3 | 4 | -11 | -11

Screening results from PubChem BioAssay.
